# SARS 3CLpro inh = SARS-CoV 3CLpro protease inhibition. AID 1706. recombinant SARS-CoV 3CLpro, quenched FRET peptide cleavage. P0C6X7. 290,000 compounds, 0.14% hits. inhibition, % at 6 µM; in the data active = inhibition above about 12%
# CCHF vOTU inh = blocks the CCHF virus ovarian tumor domain protease. inhibition, % at 11.5 µM. CCHFV vOTU protease, Pep-AMC fluorescence. 370,000 compounds, 0.55% hits; in the data active = inhibition above about 30%; also: 0% = vehicle wells with enzyme and 100% = no enzyme wells
# Autofluor counter = compound fluorescence in toxin protease inhibitor counterscreen; compound autofluorescence counterscreen, microsphere flow cytometry; hits give high values; fluorescence intensity (test concentration not listed); 360,000 compounds, 3.1% hits; AID 624483; in the data active = fluorescence intensity above about 16000; inconclusive = no clear call, values can overlap the other calls
# BoNT-A LC inh2 = inhibitors of Botulinum neurotoxin A light chain protease | multiplex microsphere protease substrate cleavage, flow cytometry | inhibition, % at 10 µM | 360,000 compounds, 0.17% hits; also: plate controls were buffer without enzyme for full effect and enzyme alone for no effect
# Anthrax LF prot = anthrax lethal factor protease inhibition; inhibition, % at 10 µM; P15917; multiplex microsphere protease cleavage assay, LF; 360,000 compounds, 0.12% hits; also: plate controls were buffer without enzyme for full effect and enzyme alone for no effect
# Target sequence (P15917 whole entry, looked up): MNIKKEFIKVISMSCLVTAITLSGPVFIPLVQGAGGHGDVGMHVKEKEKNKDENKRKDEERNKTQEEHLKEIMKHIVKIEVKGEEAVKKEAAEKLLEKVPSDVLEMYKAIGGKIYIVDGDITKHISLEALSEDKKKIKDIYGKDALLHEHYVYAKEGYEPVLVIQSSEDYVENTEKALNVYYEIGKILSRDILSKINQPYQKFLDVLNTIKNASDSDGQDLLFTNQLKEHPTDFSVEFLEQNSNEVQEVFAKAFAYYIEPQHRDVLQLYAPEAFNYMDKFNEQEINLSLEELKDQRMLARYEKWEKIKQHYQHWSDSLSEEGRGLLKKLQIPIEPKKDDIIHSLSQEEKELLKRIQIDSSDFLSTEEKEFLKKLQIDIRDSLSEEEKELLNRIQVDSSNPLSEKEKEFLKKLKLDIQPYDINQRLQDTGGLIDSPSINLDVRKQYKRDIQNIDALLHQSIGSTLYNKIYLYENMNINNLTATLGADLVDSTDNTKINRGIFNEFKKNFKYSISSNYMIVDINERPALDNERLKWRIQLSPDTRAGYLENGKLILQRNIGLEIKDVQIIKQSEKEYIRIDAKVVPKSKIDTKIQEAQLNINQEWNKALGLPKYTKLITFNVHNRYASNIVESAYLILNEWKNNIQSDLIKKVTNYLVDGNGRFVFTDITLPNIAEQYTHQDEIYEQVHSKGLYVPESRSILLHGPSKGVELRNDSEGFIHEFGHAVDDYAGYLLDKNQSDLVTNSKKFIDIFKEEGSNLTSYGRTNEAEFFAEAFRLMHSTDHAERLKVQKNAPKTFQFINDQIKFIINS
# BoNT F protease = BoNT F light chain protease inhibition | Multiplex microsphere protease cleavage assay, flow cytometry | inhibition, % at 10 µM | 360,000 compounds, 0.22% hits | AID 588497; in the data active = inhibition above about 35%, passing the limit was not always enough; inconclusive = no clear call, values can overlap the other calls; also: plate controls were buffer without enzyme for full effect and enzyme alone for no effect
# * = called active by the depositor; u = inconclusive; x = no result shown. Hits are enriched below; roughly 3.9% of the tested compounds scored in any of these assays. Rule as the data show it, unless noted: active = inhibition above about 30%; inconclusive = no clear call, values can overlap the other calls; inactive = below that.
SMILES,SARS 3CLpro inh,CCHF vOTU inh,Autofluor counter,BoNT-A LC inh2,Anthrax LF prot,BoNT F protease
CCc1cc(N2CCOCC2)cc2c1[nH]c1ccccc12,0,-56,17063*,8,-10,8
O=C1c2cccnc2C(=O)N1Cc1ccc(F)cc1,0,3,21659*,3,-9,3
CCN1CCc2c(sc(NC(=S)NC(=O)c3ccc(Cl)cc3)c2C(N)=O)C1,2,-3,16287*,-14,1,u
COc1cc(C(C(=O)NC2CCCC2)N(C(=O)Cc2cccs2)C2CC2)cc(OC)c1OC (centres undefined),7,-4,4674,-1,-3,-8
Cc1ccc(CC(=O)NCc2cccnc2)cc1,1,-12,x,x,x,x
CCOC(=O)N1CCC(=NNS(=O)(=O)c2cccc([N+](=O)[O-])c2)CC1,-3,-9,22772*,-8,-2,-8
CCCCC(=O)Nc1nc(C)c(C(C)=O)s1,3,1,6253,-2,1,-7
Cc1ccc(CSc2nnc(-c3ccco3)n2N)cc1,0,-3,23093*,0,-2,1
CCCN(CCC)CCCNS(=O)(=O)c1ccc2c(c1)oc(=O)n2C,1,-3,23740*,u,-8,-11
CC1=C(C(=O)Nc2cccnc2)C(c2ccncc2)n2nnnc2N1 (centres undefined),-5,-3,19936*,u,2,-2
Cc1ccc(C(=O)NC2CC3CCC(C2)N3C)cc1 (centres undefined),x,-3,3677,1,7,4
CCn1c(SCC(=O)N/N=C/c2ccc(OC)c(OC)c2)nc2ccccc21,-2,2,22575*,1,0,-2
COc1cc(-c2ccc(NC(C)=O)c(OC)c2)ccc1NC(C)=O,2,-3,u,-3,5,u
O=c1nc(N(c2ccccc2)c2ccccc2)[nH]c(=O)[nH]1,0,-2,20223*,u,-1,-3
CCOC(=O)c1ccc2c(c1)N(CC(=O)N1CCCC1)C(=O)C(C)(C)O2,-3,8,23746*,u,-2,-4
CCOc1ccc(C(C(=O)NC2CCCC2)N(C(=O)CNC(=O)c2ccco2)c2cccnc2)cc1 (centres undefined),-9,-8,6070,-1,-4,-7
O=C(Cc1cccs1)Nc1nc(-c2ccc(F)cc2F)cs1,8,11,17771*,-6,-1,-9
CCN1CCN(C(=O)c2cc(-c3cccnc3)nc3ccc(Br)cc23)CC1,3,0,20068*,u,2,-1
CCCc1cc(-c2n[nH]c(C)c2-c2ccc(C(=O)OCC)o2)c(O)cc1O,7,-15,19356*,2,-9,-3
Cc1noc(C)c1CSc1nc2sc(C)c(C)c2c(=O)n1-c1ccccc1,-5,3,4387,0,-10,-11
Cc1c(C(=O)/C=C/N(C)C)nnn1-c1ccc(Cl)cc1C#N,-1,6,4077,1,5,u
COc1ccc(Cn2c(C)c(CC(=O)Nc3ccc(Oc4cccnc4)c(C)c3)c3ccccc32)cc1,x,0,x,x,x,x
Cn1cc(CCC(=O)N2CCC3(CC2)OCCO3)c2ccccc21,-1,-10,23713*,1,1,-2
O=C(CCc1nc(-c2ccccc2)no1)NCc1ccco1,-4,-2,4955,1,-5,-11
Cc1cc(/C=C2\SC(=S)NC2=O)c(C)n1C1CC1,1,20,20502*,1,3,3
SMILES,SARS 3CLpro inh,CCHF vOTU inh,Autofluor counter,BoNT-A LC inh2,Anthrax LF prot,BoNT F protease
CCN(CC)CCCN(Cc1cc2cc(OC)c(OC)cc2[nH]c1=O)C(=O)Nc1ccccc1,8,-13,22160*,0,-9,-1
COc1ccc(CC2(CO)CCN(S(=O)(=O)c3c(C)nn(C)c3Cl)CC2)cc1,4,-4,4674,0,-5,-7
O=C(CSc1nc2cc(Cl)ccc2c(=O)n1Cc1ccco1)Nc1ccc(S(=O)(=O)N2CCOCC2)cc1,1,-2,1984,0,-3,5
CC(C)(C)NC(=S)Nc1ccc(Nc2ccccc2)cc1,1,-1,9593,-1,-22,-10
COc1cc(OC)cc(-c2nnc(NC(=O)Cc3ccc(F)cc3)o2)c1,2,1,6555,-2,-2,-7
O=C(c1cc(-c2cccs2)nc2ccccc12)N1CCN(S(=O)(=O)c2cccc(F)c2)CC1,-1,-15,2328,0,-6,3
Cc1ccc(/C=C2/NC(=O)N(Cc3ccccc3)C2=O)s1,3,-6,11374,20,10,14
CCOc1cccc(CNn2cnnc2)c1OCc1ccccc1Cl,-1,-6,3427,0,0,5
Cc1ccc(SCCC(=O)NNC(=O)c2ccccc2F)cc1,x,6,3890,1,-1,1
Cc1ccc(/C=C2\CCC3=C2OC(N)=C(C#N)C3c2ccc(C)cc2)cc1 (centres undefined),9,x,10272,7,6,42*
Cc1nc2ccccc2cc1C(=O)N/N=C/c1cccs1,-3,5,2060,3,1,38*
COc1ccccc1N1CCN(C(=O)C(NS(=O)(=O)c2cccs2)c2ccccc2)CC1 (centres undefined),-2,4,16978*,-2,0,-1
O=C(c1ccco1)N1CCCC(c2nc(-c3ccc(S(=O)(=O)NCc4ccccc4)cc3)no2)C1 (centres undefined),0,2,22212*,2,0,1
CC(O)C(NS(=O)(=O)c1ccc(Cl)cc1)C(=O)OCC(=O)c1c[nH]c2ccccc12 (centres undefined),6,-5,4278,0,-2,0
O=C(CSc1ncn(-c2ccccc2)n1)Nc1nc2c(s1)CCCC2,2,-13,10119,0,-1,-2
CCn1c(C(=O)NCc2ccccn2)cc2sccc21,5,-11,17121*,-2,0,-7
O=C(CSc1nnnn1C1CCCCC1)Nc1ccccc1N1CCOCC1,2,-6,4264,1,0,-4
CSC(=O)CC(=O)NC(=O)c1ccccc1,-3,3,25369*,-4,-2,-6
Cn1c(COc2ccccc2)nnc1SCC(=O)Nc1ccc(S(=O)(=O)Nc2nccs2)cc1,x,5,x,x,x,x
Cc1oc(-c2ccccc2F)nc1CN1CCC(C(=O)NC2CCCc3ccccc32)CC1 (centres undefined),5,-4,10248,-3,4,-8
CCOc1ccc(N(C(C)C(=O)NC(C)CC)S(C)(=O)=O)cc1 (centres undefined),-3,-2,19908*,0,2,-1
Nc1nonc1C(=O)OCC(=O)N1CCOCC1,3,3,20876*,u,-7,-5
N#Cc1ccc(NC(=O)N2CCC(c3nc4c(nnn4Cc4cccc(Cl)c4)c(=O)[nH]3)CC2)cc1,5,-1,20736*,0,-1,-4
Cc1ccc2nc(-c3ccccc3)cc(C(=O)N3CCc4ccccc4C3)c2c1,8,-7,23070*,u,2,5
CCOC(=O)c1nn(-c2ccc(C)cc2)c(=O)cc1OCC(=O)Nc1cccc(OC)c1,x,-4,x,x,x,x
CN(Cc1ccccc1)c1nc2c(c(=O)[nH]c(=O)n2C)n1Cc1ccccc1Cl,-5,1,22859*,u,-4,-1
Cc1ccnc2nc(C(=O)OCC(=O)NC(=O)NCc3ccco3)nn12,4,-8,4276,0,-1,-4
COc1ccc(CSc2nnc(SCc3ccc([N+](=O)[O-])cc3)s2)cc1,-3,1,23671*,1,0,-3

# Bioassay records: PubChem BioAssay, several laboratories
